Measured values reported in PubChem BioAssay (NCATS).
Results filed as inconclusive are left out. Active and inactive are the calls of the source. Calls come from the whole dose curve; as a rule, active = well fitted cell-killing curve with a large enough effect; inconclusive = small, poorly fitted or top-dose-only effect, or effect the other way; inactive = no such curve, though single readings can be large or run the other way. Residues, ends and D or L forms follow the SMILES beside them. *: point of attachment. Cbz = O=C(OCc1ccccc1)*

What was measured:
[1] = Quantitative High-Throughput drug screen in 47 multiple myeloma cell lines against the NCATS MIPE library collection: KMS28PE_JCRB cell viability assay (AID 1918983); note: nearly all actives have a fitted effect of over 35% in size
In short: (§1)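 Inhibition of viability over 48 h was scored by ATP content (CellTiter-Glo) in 500-cell wells. Zero and full viability were defined by media-only and DMSO-only wells.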

[2] = Quantitative High-Throughput drug screen in 47 multiple myeloma cell lines against the NCATS MIPE library collection: L363_DSMZ cell viability assay (AID 1918984); note: nearly all actives have a fitted effect of over 40% in size
In short: as §1

[3] = Quantitative High-Throughput drug screen in 47 multiple myeloma cell lines against the NCATS MIPE library collection: KMS34_JCRB cell viability assay (AID 1918985); note: nearly all actives have a fitted effect of over 40% in size
In short: as §1

[4] = Quantitative High-Throughput drug screen in 47 multiple myeloma cell lines against the NCATS MIPE library collection: OCIMY7_PLB cell viability assay (AID 1918987); conditions: OCI-MY7 myeloma viability, CellTiter-Glo ATP, 48 h; viability (% of DMSO): at 45.8 µM (top of the series); note: nearly all actives have a fitted effect of over 65% in size
In short: as §1

[5] = Quantitative High-Throughput drug screen in 47 multiple myeloma cell lines against the NCATS MIPE library collection: OCIMY5_PLB cell viability assay (AID 1918988); note: nearly all actives have a fitted effect of over 65% in size
In short: as §1

[6] = Quantitative High-Throughput drug screen in 47 multiple myeloma cell lines against the NCATS MIPE library collection: OPM1_PLB cell viability assay (AID 1918989); note: nearly all actives have a fitted effect of over 40% in size
In short: as §1

[7] = Quantitative High-Throughput drug screen in 47 multiple myeloma cell lines against the NCATS MIPE library collection: U266_ATCC cell viability assay (AID 1919864); note: nearly all actives have a fitted effect of over 35% in size
In short: as §1

[8] = Quantitative High-Throughput drug screen in 47 multiple myeloma cell lines against the NCATS MIPE library collection: XG6_PLB cell viability assay (AID 1919865); note: nearly all actives have a fitted effect of over 40% in size
In short: as §1

[9] = Quantitative High-Throughput drug screen in 47 multiple myeloma cell lines against the NCATS MIPE library collection: UTMC2_PLB cell viability assay (AID 1919868); conditions: CellTiter-Glo ATP luminescence, 48 h; viability (% of DMSO control): at 45.8 µM (top of the series); note: nearly all actives have a fitted effect of over 55% in size
In short: as §1

[10] = Quantitative High-Throughput drug screen in 47 multiple myeloma cell lines against the NCATS MIPE library collection: PCM6_Riken cell viability assay (AID 1919870); note: nearly all actives have a fitted effect of over 30% in size
In short: as §1

[11] = Quantitative High-Throughput drug screen in 47 multiple myeloma cell lines against the NCATS MIPE library collection: RPMI8226_ATCC cell viability assay (AID 1919871); note: nearly all actives have a fitted effect of over 30% in size
In short: as §1

[12] = Quantitative High-Throughput drug screen in 47 multiple myeloma cell lines against the NCATS MIPE library collection: KMS28BM_JCRB cell viability assay (AID 1919874); note: nearly all actives have a fitted effect of over 35% in size
In short: as §1

[13] = Quantitative High-Throughput drug screen in 47 multiple myeloma cell lines against the NCATS MIPE library collection: XG1_PLB cell viability assay (AID 1919866); note: nearly all actives have a fitted effect of over 35% in size
In short: as §1

[14] = Quantitative High-Throughput drug screen in 47 multiple myeloma cell lines against the NCATS MIPE library collection: VP6_DJ cell viability assay (AID 1919867); note: nearly all actives have a fitted effect of over 40% in size
In short: as §1

[15] = Quantitative High-Throughput drug screen in 47 multiple myeloma cell lines against the NCATS MIPE library collection: PE2_PLB cell viability assay (AID 1919869); note: nearly all actives have a fitted effect of over 35% in size
In short: as §1

[16] = Quantitative High-Throughput drug screen in 47 multiple myeloma cell lines against the NCATS MIPE library collection: OPM2_DSMZ cell viability assay (AID 1919872); note: nearly all actives have a fitted effect of over 30% in size
In short: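 CellTiter-Glo ATP luminescence gave viability after 48 h compound treatment at 37C of 500 multiple myeloma cells per well. Normalisation used DMSO-only wells as 100% and media-only wells as 0% viability; primary qHTS of approved and investigational drugs.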

[17] = Quantitative High-Throughput drug screen in 47 multiple myeloma cell lines against the NCATS MIPE library collection: KMS11_JCRBsus cell viability assay (AID 1919873); note: nearly all actives have a fitted effect of over 50% in size
In short: as §1

[18] = Quantitative High-Throughput drug screen in 47 multiple myeloma cell lines against the NCATS MIPE library collection: SKMM1_PLB cell viability assay (AID 1919863); conditions: SKMM1 myeloma viability, CellTiter-Glo ATP, 48 h; viability: stronger effect = lower value; note: nearly all actives have a fitted effect of over 35% in size
In short: as §1
Potency is the fitted concentration of half-maximal effect.

COc1ccc(C=Cc2cc(OC)c(OC)c(OC)c2)cc1NC(=O)[C@H](N)CO
active: Potency [1] 9.3 nM | Potency [2] 9.3 nM | Potency [3] 4.2 nM | Potency [4] 1 nM | Potency [5] 2.6 nM | Potency [6] 1 nM | Potency [7] 13.2 nM | Potency [9] 1 nM | Potency [10] 4.2 nM | Potency [11] 26.4 nM | Potency [12] 11.8 nM
inactive: Potency [8]

CC(C)C[C@@H](C=O)NC(=O)[C@H](CC(C)C)NC(=O)[C@H](CC(C)C)NC(=O)OCc1ccccc1 (Cbz-Leu-Leu-Leu-aldehyde)
active: Potency [1] 209 nM | Potency [2] 118 nM | Potency [3] 235 nM | Potency [4] 296 nM | Potency [5] 372 nM | Potency [6] 296 nM | Potency [7] 166 nM | Potency [8] 105 nM | Potency [13] 148 nM | Potency [14] 132 nM | Potency [9] 1180 nM | Potency [15] 209 nM | Potency [10] 332 nM | Potency [11] 833 nM | Potency [16] 662 nM | Potency [17] 264 nM | Potency [12] 235 nM

COc1cccc2c1C(=O)c1c(O)c3c(c(O)c1C2=O)C[C@@](O)(C(=O)CO)C[C@@H]3O[C@H]1C[C@H](N)[C@@H](O)[C@H](C)O1
active: Potency [1] 526 nM | Potency [2] 1870 nM | Potency [3] 743 nM | Potency [4] 2090 nM | Potency [5] 526 nM | Potency [6] 743 nM | Potency [18] 935 nM | Potency [7] 1320 nM | Potency [8] 148 nM | Potency [13] 526 nM | Potency [14] 935 nM | Potency [9] 118 nM | Potency [11] 935 nM | Potency [17] 935 nM | Potency [12] 418 nM

NC(=NCCCCCCN=C(N)N=C(N)Nc1ccc(Cl)cc1)N=C(N)Nc1ccc(Cl)cc1
active: Potency [1] 16600 nM | Potency [2] 8330 nM | Potency [3] 11800 nM | Potency [4] 2960 nM | Potency [5] 8330 nM | Potency [6] 2640 nM | Potency [18] 11800 nM | Potency [8] 2350 nM | Potency [14] 2350 nM | Potency [9] 5260 nM | Potency [15] 6620 nM | Potency [10] 2640 nM | Potency [11] 16600 nM | Potency [16] 14800 nM | Potency [12] 18700 nM

COc1cc(C[C@@H](CO)[C@H](CO)Cc2ccc(O)c(OC)c2)ccc1O
active: Potency [2] 5900 nM | Potency [4] 1050 nM | Potency [5] 332 nM | Potency [6] 935 nM | Potency [7] 469 nM | Potency [8] 209 nM | Potency [13] 418 nM | Potency [14] 372 nM | Potency [9] 1320 nM | Potency [15] 2350 nM | Potency [10] 132 nM
inactive: Potency [1] | Potency [3] | viability [18] 127% | Potency [16] | Potency [12]

CC(=O)N1CCN(c2ccc(OCc3nn(C)c(C)c3-c3cccc4c(CCCOc5cccc6ccccc56)c(C(=O)O)n(Cc5cccnc5)c34)cc2)CC1
active: Potency [1] 16600 nM | Potency [2] 1180 nM | Potency [3] 18700 nM | Potency [4] 1 nM | Potency [5] 118 nM | Potency [6] 469 nM | Potency [18] 20900 nM | Potency [7] 526 nM | Potency [8] 105 nM | Potency [13] 235 nM | Potency [14] 332 nM | Potency [15] 1660 nM | Potency [10] 1180 nM | Potency [11] 23500 nM | Potency [16] 23500 nM | Potency [17] 105 nM | Potency [12] 23.5 nM

CN(C)c1ccc(C(=O)NCCCCCCC(=O)NO)cc1
active: Potency [1] 935 nM | Potency [2] 83.3 nM | Potency [3] 662 nM | Potency [4] 590 nM | Potency [5] 469 nM | Potency [6] 296 nM | Potency [7] 1180 nM | Potency [8] 1870 nM | Potency [13] 1180 nM | Potency [14] 148 nM | Potency [9] 332 nM | Potency [15] 2350 nM | Potency [10] 662 nM | Potency [11] 1870 nM | Potency [16] 935 nM | Potency [17] 743 nM | Potency [12] 526 nM

O=C1NC(=O)[C@@H](c2cn3c4c(cccc24)CCC3)[C@H]1c1c[nH]c2ccccc12
active: Potency [1] 833 nM | Potency [2] 118 nM | Potency [3] 418 nM | Potency [4] 37.2 nM | Potency [5] 132 nM | Potency [6] 2090 nM | Potency [13] 33.2 nM | Potency [14] 526 nM | Potency [9] 332 nM | Potency [15] 1870 nM | Potency [11] 16600 nM

COc1cc2c(cc1OC)[C@@H]1C(=O)c3ccc4c(c3O[C@@H]1CO2)C=CC(C)(C)O4
active: Potency [1] 418 nM | Potency [2] 26.4 nM | Potency [3] 23500 nM | Potency [4] 418 nM | Potency [5] 148 nM | Potency [6] 10500 nM | Potency [18] 13200 nM | Potency [8] 105 nM | Potency [14] 41.8 nM | Potency [9] 418 nM | Potency [15] 7430 nM | Potency [10] 7430 nM | Potency [17] 41.8 nM | Potency [12] 5900 nM

CCOC(=O)[C@@H](N)Cc1ccc(-c2cc(O[C@H](c3ccc(Cl)cc3-n3ccc(C)n3)C(F)(F)F)nc(N)n2)cc1
active: Potency [1] 20900 nM | Potency [2] 10500 nM | Potency [3] 16600 nM | Potency [4] 11800 nM | Potency [5] 18700 nM | Potency [6] 23500 nM | Potency [7] 23500 nM | Potency [8] 16600 nM | Potency [14] 26400 nM | Potency [9] 20900 nM | Potency [15] 23500 nM | Potency [10] 18700 nM | Potency [11] 20900 nM | Potency [16] 18700 nM | Potency [17] 16600 nM | Potency [12] 18700 nM
